Calls of active or inactive are those of the source. Cut-off read from the data, not from the text of the source: active = remaining activity below about 50%; inactive = the rest.

Chain of Phospholipase D1 (Homo sapiens) (Q13393 whole entry, looked up): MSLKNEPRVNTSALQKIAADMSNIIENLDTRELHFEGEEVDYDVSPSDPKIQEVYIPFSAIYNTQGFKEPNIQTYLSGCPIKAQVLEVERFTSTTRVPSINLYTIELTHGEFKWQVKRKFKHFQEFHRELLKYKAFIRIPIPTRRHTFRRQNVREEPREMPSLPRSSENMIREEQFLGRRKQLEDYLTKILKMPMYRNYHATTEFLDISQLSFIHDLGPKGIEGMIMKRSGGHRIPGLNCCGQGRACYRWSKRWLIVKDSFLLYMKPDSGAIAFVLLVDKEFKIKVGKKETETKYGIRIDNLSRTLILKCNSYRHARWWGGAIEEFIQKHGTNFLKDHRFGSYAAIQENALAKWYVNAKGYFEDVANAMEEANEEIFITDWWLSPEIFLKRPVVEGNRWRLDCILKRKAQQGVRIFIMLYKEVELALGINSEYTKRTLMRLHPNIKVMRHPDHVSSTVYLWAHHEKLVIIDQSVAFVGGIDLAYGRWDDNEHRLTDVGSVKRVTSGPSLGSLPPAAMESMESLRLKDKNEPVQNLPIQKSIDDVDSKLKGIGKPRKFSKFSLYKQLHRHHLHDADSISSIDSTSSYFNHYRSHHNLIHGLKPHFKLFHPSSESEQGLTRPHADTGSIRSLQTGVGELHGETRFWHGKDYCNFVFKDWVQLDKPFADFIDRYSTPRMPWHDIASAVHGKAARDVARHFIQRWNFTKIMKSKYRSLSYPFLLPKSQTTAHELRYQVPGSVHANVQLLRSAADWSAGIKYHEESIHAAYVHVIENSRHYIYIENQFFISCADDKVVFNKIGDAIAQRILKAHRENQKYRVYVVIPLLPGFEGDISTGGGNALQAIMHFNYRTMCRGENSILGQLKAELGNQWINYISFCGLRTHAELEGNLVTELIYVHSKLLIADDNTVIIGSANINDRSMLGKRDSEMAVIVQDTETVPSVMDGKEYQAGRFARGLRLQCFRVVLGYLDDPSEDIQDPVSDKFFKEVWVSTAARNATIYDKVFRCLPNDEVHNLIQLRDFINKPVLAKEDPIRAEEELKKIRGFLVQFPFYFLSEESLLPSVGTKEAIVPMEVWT
Chain of Phospholipase D1 (Homo sapiens) (Q13393 whole entry, looked up): as above

This assay has as its target Phospholipase D1 (Homo sapiens) (UniProt Q13393). The assay can be described thus: cellular phospholipase D1 activity inhibition – Calu-1 cells, single concentration (AID 602144).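 Note: tested at 200 nM.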 As to conditions: cellular PLD1 activity, active compounds read low.
On to `C[C@@H](CN1CCC2(CNCc3ccccc32)C1)NC(=O)c1ccc2ccccc2c1` (stereo not given in full), for which the remaining activity is 95.4% (inactive).
The same measure for `COc1cccc(N2CCN(CCNC(=O)c3ccc4ccccc4c3)CC2)c1`: 77.7% (inactive).
With `O=C1c2ccccc2C(=O)N1CCCN1CCC(n2c(=O)[nH]c3ccccc32)CC1`, the remaining activity is 76.2% (inactive).
As to `Cn1c(=O)n(C2CCN(CCNC(=O)c3ccc(F)cc3)CC2)c2ccccc21`, the remaining activity is 84.4% (inactive).
Take `O=C(NCCN1CCN(c2ccccn2)CC1)c1ccc(C(F)(F)F)cc1`: the remaining activity was 152% (inactive).
With `C[C@@H](CN1CCC(n2c(=O)[nH]c3ccccc32)CC1)NC(=O)c1ccc2ncccc2c1`, the remaining activity is 29.2% (active).
On to `O=C(NCCN1CCC(n2c(=O)[nH]c3ccccc32)CC1)c1cccc2ccc3ccccc3c12`, for which the remaining activity was 75.2% (inactive).
Consider `O=C(c1ccc2ccccc2c1)N1CCC2(CC1)C(=O)NCN2c1ccccc1`, for which the remaining activity was 113% (inactive).
Take `Cn1c(C(=O)NCCN2CCN(c3ccncc3)CC2)cc2ccccc21`: the remaining activity was 188% (inactive).
Then `O=C(NCCN1CCC(c2nc3ccccc3[nH]2)CC1)c1ccc2ccccc2c1`, with 101% (inactive); and `CN1CCC2(CCN(CCNC(=O)[C@H]3C[C@@H]3c3ccccc3)CC2)C1=O`, with 107% (inactive).
The same measure for `C[C@@H](CN1CCC(n2c(=O)[nH]c3ccccc32)CC1)NC(=O)c1ccc(F)c(F)c1`: 21.3% (active); for `CCNC(=S)NCCN1CCC(n2c(=O)[nH]c3ccccc32)CC1`: 144% (inactive).
The same measure for `C[C@H](CN1CCC2(CC1)CNCc1ccccc12)NC(=O)c1ccc2ccccc2c1`: 126% (inactive).
For `Cc1ccc(C(=O)N[C@@H](C)CN2CCC(n3c(=O)[nH]c4cc(Cl)ccc43)CC2)cc1`, the remaining activity was 12.1% (active).
Then `C[C@@H](CN1CCC(n2c(=O)[nH]c3ccccc32)CC1)NC(=O)c1ccc(Cl)c(Cl)c1`, with 20.9% (active); and `C[C@@H](CN1CCC(n2c(=O)[nH]c3cc(F)ccc32)CC1)NC(=O)c1ccc(F)c(F)c1`, with 19.7% (active); and `O=C(NCCN1CCC(n2c(=O)[nH]c3ccc(F)cc32)CC1)c1ccc(Cl)c(Cl)c1`, with 0% (active).
On to `O=C(c1ccc(Cl)cc1)N(CCN1CCC(n2c(=O)[nH]c3ccccc32)CC1)C(=O)c1ccc(Cl)cc1`, for which the remaining activity was 63.9% (inactive).
For the molecule `O=C(NCCN1CCC2(CC1)CNCc1ccccc12)c1cnc2ccccc2c1`, the remaining activity was 95.4% (inactive).
The same measure for `O=C(NCCN1CCC(n2c(=O)[nH]c3ccccc32)CC1)C(c1ccccc1)(c1ccccc1)c1ccccc1`: 99% (inactive); for `O=C(NCCN1CCC(n2c(=O)[nH]c3ccccc32)CC1)c1ccc2c(ccc3ccc4ccccc4c32)c1`: 74.8% (inactive).
Regarding `O=C(NCCN1CCC(c2nc3ccccc3[nH]2)CC1)C1CC1c1ccccc1` (stereo not given), the remaining activity was 56.9% (inactive).
Turning to `C[C@@H](CN1CCC2(CC1)CN(S(C)(=O)=O)c1ccccc12)NC(=O)c1cnc2ccccc2c1`, the remaining activity was 118% (inactive).
Then `O=C1c2ccccc2C(=O)N1CCCNc1ccc2ccccc2c1`, with 145% (inactive); and `O=C1c2ccccc2C(=O)N1CCCN1CCC(c2nc3ccccc3[nH]2)CC1`, with 95.3% (inactive).
Then `O=c1[nH]c2ccccc2n1C1CCN(CCNS(=O)(=O)c2ccccc2[N+](=O)[O-])CC1`, with 132% (inactive); and `Nc1ccc(C(=O)NCCN2CCC(n3c(=O)[nH]c4ccccc43)CC2)c(F)c1`, with 68.5% (inactive).
Turning to `O=C(NCCN1CCC(C(=O)NCc2ccc(Cl)cc2)CC1)c1ccc2ccccc2c1`, the remaining activity was 99.2% (inactive).
For `C[C@@H](CN1CCC(n2nnc3cc(C(F)(F)F)ccc32)CC1)NC(=O)c1ccc2ccccc2c1`, the remaining activity is 65.2% (inactive).
Take `O=C(NCCN1CCC(c2nc3ccccc3[nH]2)CC1)c1cnc2ccccc2c1`: the remaining activity was 123% (inactive).
Then `C[C@@H](CN1CCC(n2c(=O)[nH]c3cc(I)ccc32)CC1)NC(=O)c1ccc2ccccc2c1`, with 20.1% (active).
Then `C[C@@H](CN1CC=C(n2c(=O)[nH]c3ccccc32)CC1)NC(=O)[C@H]1C[C@@H]1c1ccccc1`, with 15.7% (active); and `NC1(CN2CCC(n3c(=O)[nH]c4cc(Cl)ccc43)CC2)CCCC1` (tested in a mixture with another compound), with 70.2% (inactive); and `O=C(NCCN1CCC2(CCc3ccccc32)CC1)[C@H]1C[C@@H]1c1ccccc1`, with 125% (inactive).
Then `Cc1cccc(NC(=S)NCCN2CCC(n3c(=O)[nH]c4ccccc43)CC2)c1`, with 148% (inactive); and `C[C@H](CN1CCC(n2nnc3ccccc32)CC1)NC(=O)c1cnc2ccccc2c1`, with 38.2% (active); and `CS(=O)(=O)N1CC2(CCN(CCNC(=O)c3cnc4ccccc4c3)CC2)c2ccccc21`, with 99.4% (inactive).
Regarding `O=C(NCCN1CCC(n2nnc3ccccc32)CC1)C1CC1c1ccccc1` (stereo not given), the remaining activity was 52.7% (inactive).
The same measure for `Cc1cccc(NC(=O)NCCN2CCC(n3c(=O)[nH]c4ccccc43)CC2)c1`: 67.6% (inactive).

Values taken from PubChem BioAssay AID602144 (Vanderbilt Specialized Chemistry Center, 2011).
